# Source: PubChem BioAssay (National Center for Advancing Translational Sciences (NCATS))
# Most compounds without a hit are left out; they make up all but 7.3% or so of the library.
# AmpC detergent – qHTS Inhibitors of AmpC Beta-Lactamase (assay with detergent) | 0.041% of 370,000 active | AmpC hydrolysis of nitrocefin, absorbance 480 nm, 0.01% Triton | AID 485294, 2010 | Potency, µM (doses to about 114 µM), for inactives: at the top dose activity change, negative = inhibition, usual class: inhibitors;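 further: potency means the concentration at half of the fitted maximal effect; 0% = no-compound wells and -100% = no-enzyme wells; nearly all actives have a fitted effect of over 25% in size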
# Target sequence (P00811 whole entry, looked up): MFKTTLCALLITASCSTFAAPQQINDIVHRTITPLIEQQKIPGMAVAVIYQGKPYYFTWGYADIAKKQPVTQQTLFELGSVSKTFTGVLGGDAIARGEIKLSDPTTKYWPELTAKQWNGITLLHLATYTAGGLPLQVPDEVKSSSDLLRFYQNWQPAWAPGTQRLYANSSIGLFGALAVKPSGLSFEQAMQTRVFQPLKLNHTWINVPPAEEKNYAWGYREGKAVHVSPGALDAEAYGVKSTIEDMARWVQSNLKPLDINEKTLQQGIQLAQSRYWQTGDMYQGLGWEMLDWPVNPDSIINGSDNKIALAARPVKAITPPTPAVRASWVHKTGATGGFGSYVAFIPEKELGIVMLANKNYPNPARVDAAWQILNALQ
#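 20 mM phosphate pH 7.0 + 0.01% (detergent screen) or 0.0001% Triton X-100; 5.3 nM AmpC reagent; cpd preinc 15 min RT; nitrocefin (800 uM stock) to start; A480 q20 s × 4 min; Activity was normalised to no-enzyme and no-compound control wells.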
# HCMV antiviral – qHTS Assay for inhibitors of the human cytomegalovirus (HCMV). AID 1259415, 2018. activity change, negative = inhibition, % at 57.5 µM. HFF cells, HCMV-luciferase reporter, 72 h; stronger effect = lower value. 4.5% of 410,000 active; in the data active means activity change below about -60%; inconclusive means no clear call, values can overlap the other calls; inactive means above about -39%
#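 Compounds were evaluated in HFFs infected with an HCMV luciferase reporter virus (MOI 1 PFU/cell). Luciferase in lysates collected 72 h post infection served as the replication measure.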
# HCV inhibitor – qHTS Assay for Inhibitors of Hepatitis C Virus (HCV); Huh7.5.1 HCVcc-Cre infection, luciferase reporter, 44 h; Potency, µM (doses to about 41.8 µM), for the others: at the highest dose activity change, negative = inhibition, hits mostly inhibitors; 3.4% of 340,000 active; further: potency means the concentration at half of the fitted maximal effect
#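 Infectious HCV cell culture screen: compound-treated cells (1,000/well, pre-plated 4 h) are infected with HCVcc-Cre at roughly 0.5 moi and grown 44 h. Infection is quantified by luciferase signal after 15 min substrate incubation at room temperature.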
# FMDV inh – High Throughput Screening for Foot and Mouth Disease Virus Antivirals | AID 1159524, 2015 | Potency, µM (top dose mostly 57.9 µM), inactives show at the top dose activity change, negative = inhibition, actives largely listed as inhibitors | 1.2% of 410,000 active | FMDV antiviral cell-based qHTS; calls by dose curve; tested in HEK293T cells; further: read-out not given here; potency means the concentration at half of the fitted maximal effect; nearly all actives have a fitted effect of over 45% in size
# AmpC no deterg – qHTS Inhibitors of AmpC Beta-Lactamase (assay without detergent); AmpC nitrocefin hydrolysis, absorbance 480 nm, 0.0001% Triton; 0.52% of 330,000 active; Potency, µM (top dose mostly 57.1 µM), for the others: at the top dose activity change, negative = inhibition, hits mostly inhibitors; P00811;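 further: potency means the concentration at half of the fitted maximal effect; plate controls were no compound for no effect and no enzyme for full effect; nearly all actives have a fitted effect of over 20% in size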
#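 20 mM phosphate pH 7.0 + 0.01% (detergent screen) or 0.0001% Triton X-100; 5.3 nM AmpC reagent; cpd preinc 15 min RT; nitrocefin (800 uM stock) to start; A480 q20 s × 4 min; Activity was normalised to no-enzyme and no-compound control wells.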
# Starred values were filed as active, the others as inactive; u = inconclusive; x = no result shown. Unless noted, the call rests on the fitted dose curve; in most records, active means well fitted curve in the direction sought with a large enough effect; inconclusive means small, poorly fitted or top-dose-only effect, or another doubt; inactive means no such curve, though single readings can be large; an effect the other way counts as inactive or inconclusive. Unless noted, on the % scale 0 is the no-effect control and ±100 the full control effect.
SMILES,AmpC detergent,HCMV antiviral,HCV inhibitor,FMDV inh,AmpC no deterg
CCSc1nc2cc(OC)c(OC)cc2c(=O)n1CCc1ccccc1,-15.8%,u,u,-3.2%,-11.9%
CCCCN(CCCNC(=O)c1c(C)cc(=O)oc1C)c1ccccc1,1.8%,24.4,3.98µM*,-1.0%,77.8%
CCOC(=O)c1ccc2[nH]c3c(c2c1)CCCC3,5.2%,71.7,6.8%,65.7%,-22.7%
CCCN(c1ccccc1CC)S(=O)(=O)c1ccc2c(c1)CC(C)N2C(=O)C1CC1 (stereo not given),3.9%,-92.9*,x,u,x
Cc1cc(C)c2c(-n3cccc3)c(C(=O)NCCc3ccccc3)sc2n1,16.9%,u,x,-17.9%,x
CCOC(=O)[C@]12Cc3ccccc3[C@H]1N(Cc1ccccc1)C(=O)c1ccccc12,x,-5.4,19.7%,-1.0%,x
COc1ccc(NC(=O)C2(C)CCN2CC2CCCCC2)cc1OC (stereo not given),x,-5.2,x,-12.4%,x
O=S(=O)(c1ccc(NC(=S)NN=C(Cc2ccccc2)Cc2ccccc2)cc1)N1CCOCC1,1.7%,-32.8,10µM*,-0.4%,-50.1%
Cc1[nH]c2ccccc2c1C(=O)CSc1ccccn1,5.3%,-10.4,u,1.6%,-22.5%
CCC(=O)Nc1nnc(S(=O)(=O)N(CC)c2ccc(Cl)cc2)s1,-5.2%,-67.3*,7.7%,3.2%,-13.4%
CCc1ccc(CNC(=O)c2ccc3c(Cl)c4c(nc3c2)CCCC4)cc1,16.1%,-26.1,x,13.0%,x
CC(C)c1ccc(C(=O)Nc2ccc(CN3CCOCC3)cc2)cc1,-2.7%,-82.9*,u,-5.6%,49.9%
Cc1cc(Br)c2c(c1)/C(=C/C(=O)c1cccs1)C(=O)N2,-3.7%,-6.5,u,u,-36.6%
CNC(=O)CSc1nc2c(c(=O)n(C)c(=O)n2C)n1Cc1ccc(C)cc1,0.4%,63.2,0.631µM*,x,-10.5%
CCN(CCCNC(=O)c1c(C)cc(=O)oc1C)c1ccccc1,-6.7%,3.6,u,11.5%,u
O=C(Nc1ccc(F)cc1)c1ccc2c(=O)n3c(nc2c1)CCCCC3,-4.8%,33.1,u,-8.6%,-23.0%
N#C/C(=C\c1ccc(OCc2ccc(F)cc2)cc1)C(=O)Nc1cccc(C(=O)O)c1,0.2%,-75.3*,33.6%,45.0%,-41.9%
CC1(C)N=C(SCC(=O)Nc2ccc(Cl)cc2)C(c2ccc(Cl)cc2)=N1,0.3%,-12.5,12.6µM*,22.4µM*,36.8%
COCCNC(=O)C(c1ccccc1F)N(C(=O)C(=O)NC1CCCC1)C1CCCCC1 (stereo not given),7.2%,-80.4*,u,-0.5%,88.9%
Cc1ccc(-c2nc3sc(CCNC(=O)c4ccc(Br)o4)c(C)n3n2)cc1,-5.9%,56.9,x,7.9%,x
Cn1c(O)c(C(=Nc2ccccc2)SCc2ccccc2Cl)c(=O)n(C)c1=O,-7.5%,-64.9*,-17.5%,u,-12.4%
Cc1cc(NCCN2CCOCC2)c2ccc3ccccc3c2n1,-5.0%,-69.4*,-17.8%,3.7%,1.2%
COc1ccc(Nc2cc(C(=O)NCCCN(C)C3CCCCC3)c3ccccc3n2)cc1,-4.4%,-106.8*,x,0.0%,x
O=C(N=Nc1c(O)[nH]c2ccc(Br)cc12)c1ccccc1-n1cccc1,-3.6%,u,17.8µM*,u,-52.7%
COc1ccccc1/C=N/NC(=O)c1cccc(OC(F)(F)C(F)F)c1,-7.6%,-13.0,18.0%,20.0%,-32.9%
SMILES,AmpC detergent,HCMV antiviral,HCV inhibitor,FMDV inh,AmpC no deterg
CCNc1nc2c(c(=O)n(C)c(=O)n2C)n1CC(O)COc1ccccc1 (stereo not given),26.8%,-7.4,x,22.4µM*,x
COc1ccc(NC(=O)c2cc(-c3ccc(C)o3)nc3ccccc23)cc1OC,1.9%,79.2,u,-11.6%,63.1%
CCC(NC(=O)c1cc(COc2cncc(Cl)c2)on1)c1ccncc1 (stereo not given),u,u,u,-16.0%,-7.9%
Cn1c(O)c(N=NC(=O)c2cc(-c3cccs3)nc3ccccc23)c2ccccc21,-0.1%,-9.4,u,-3.1%,-32.4%
C=CCSc1nsc(NC(=O)Nc2ccc(F)cc2)n1,-16.4%,-103.5*,22.4µM*,-27.8%,-43.8%
CCc1ccc(NC(=O)CSc2nc3c([nH]c4ccccc43)c(=O)n2-c2ccc(C)cc2)cc1,9.6%,-96.0*,x,0.0%,x
CC(C)c1ccc(NC(=O)[C@H](Cc2c[nH]c3ccccc23)NC(=O)[C@@H]2Cc3ccccc3CN2)cc1,-7.1%,x,4.47µM*,2.7%,-31.3%
COC(CNC(=O)C1CCCN1C(=O)OCc1ccccc1)OC (stereo not given),2.5%,-4.6,7.1%,-7.1%,-11.1%
O=C(CCN1C(=O)/C(=C\c2ccccc2)SC1=S)N1CCOCC1,-3.8%,-10.9,-5.5%,0.0%,-2.0%
Cc1cccc(NC(=O)C(Cc2ccccc2)N2Cc3ccccc3C2=O)c1C (stereo not given),13.8%,-23.2,x,9.0%,x
O=C(CC1SC(=Nc2cccc3ccccc23)N(Cc2ccccn2)C1=O)Nc1ccccc1Br (stereo not given),-1.0%,33.3,-3.5%,6.9%,u
O=S(=O)(NCC1CN(S(=O)(=O)c2c(F)cccc2F)C1)c1ccc2c(c1)OCCO2,-6.1%,-62.4*,x,10.4%,-24.2%
Cc1[nH]c2ccccc2c1C(=O)CSc1ccccc1,u,-8.7,-21.6%,7.0%,-16.1%
O=C(Nc1cccc2ncccc12)c1cc(Br)ccc1Cl,2.4%,-13.6,-7.2%,u,-7.7%
O=C(NCc1ccc(OC(F)(F)F)cc1)c1cc(-c2ccccc2)nn1CC1CC(c2cccnc2)=NO1 (stereo not given),x,-67.1*,u,-9.9%,x
CC(Oc1ccccc1)C(=O)Nc1cccc(-c2cn3cccnc3n2)c1 (stereo not given),-0.9%,-18.0,x,-10.2%,x
COc1ccc(C(=O)C[n+]2ccc3c(c2)nc(-c2ccc(OC)cc2OC)n3C)cc1,u,-99.3*,14.6%,-22.4%,11.6%
O=C(NC1CCCCC1)[C@H](CSCc1ccccc1)N1Cc2ccccc2C1=O,u,-60.4*,-14.3%,-0.2%,5.5%
Cc1cc(C)n(CCNC(=O)[C@H]2O[C@@H](n3cnc4c(N)ncnc43)[C@H](O)[C@@H]2O)n1,x,26.9,x,0.0%,x
COc1ccc(CCNC(=O)c2ccc3c(Cl)c4c(nc3c2)CCCC4)c(OC)c1,22.2%,-94.1*,x,u,x
COCCNc1nc(NCC2CCCCC2)c2sc(-c3ccccc3)cc2n1,x,u,x,-19.7%,x
CCCCC1(C2CCCC2)NC(=O)NC1=O (stereo not given),x,1.2,5.7%,-5.2%,x
O=C(NC(=S)Nc1cccc(O)c1)c1ccco1,-13.0%,-34.6,u,59.3%,-25.3%
CCCSc1ncc(Cl)c(C(=O)Nc2c(C(=O)c3ccc(C)cc3)oc3ccccc23)n1,11.4%,-23.7,x,-12.1%,x
